# Laboratory results reported in ChEMBL document CHEMBL3988442, “University of Dundee, Small-Polar-MMV Screening Library” (2021).
# Out of some 48,000 compounds screened, about 13,000 (27%) showed an effect of 50% or more. The list shows a part of the results.
# Test system: Wolbachia pipientis
# Experiment: Anti-Wolbachia Cell-Based Screen
# Type: functional
# Parameters: scale not given: in the data most compounds retested in dose-response had high values
# Details: 5 µM
row,Structure (SMILES),Percent Effect
1,Cc1noc(C)c1CNC(=O)N1CCC(C(O)c2ccccc2)CC1 (stereo unspecified),-2.263%
2,Cc1cnn(CC2CN(Cc3cccc(OC(C)C)c3)CCO2)c1 (stereo unspecified),92.31%
3,COC(=O)c1ccoc1CN(C)CC(=O)N(C)C,115.3%
4,O=C(O)C(F)(F)F.O=C(O)C(F)(F)F.c1ccc(CN2CCOCC3(CCN(C4CCOCC4)C3)C2)cc1 (stereo unspecified),-14.02%
5,CCCNC(=O)c1cc(Br)cc(S(=O)(=O)N2CCOCC2)c1F,-12.55%
6,O=C(Cn1ccnc1)N1C[C@@H]2CC[C@H](Oc3ccccc3Cl)[C@@H]2C1,-8.109%
7,COc1ccccc1OCC(=O)NS(=O)(=O)c1cc(F)ccc1F,-8.021%
8,Cc1ccc(OCC(=O)NC2CC2)nc1,-4.219%
9,COCc1ccc(C(=O)N2CCC(Oc3ccccc3)(C(=O)O)CC2)o1,-4.026%
10,C[S+]([O-])c1nncn1CC(=O)c1ccc2c(c1)CCC2 (stereo unspecified),-5.964%
11,Cc1cc(C)nc(C2CCN(C(=O)CO)CC2)n1,128.5%
12,O=C(NCCN1C(=O)CCC1=O)c1nc2ccccc2c(=O)[nH]1,1.599%
13,Cc1noc(CS(=O)(=O)CC(=O)NC(C)c2ccccc2)n1 (stereo unspecified),-0.1878%
14,CC(=O)N1CCC(N2CCN3C(=O)N(c4ccccc4)C[C@H]3C2)CC1,-6.558%
15,CCC(Nc1nccc(C2CCCC2)n1)c1ccccn1 (stereo unspecified),15.43%
16,CC(C)c1nc2c(n1C)CCN(Cc1nc(-c3cccs3)no1)C2,-3.537%
17,Cc1noc(C)c1CC(=O)N1CC[C@@](C)(O)[C@H](Oc2ccccc2)C1,138.5%
18,O=C(COCC(F)(F)C(F)F)N1CCC(c2ncc[nH]2)CC1,-1.399%
19,CN(C)C(=O)N1Cc2ncn(C)c2C(COCC2CCOCC2)C1.O=C(O)C(F)(F)F (stereo unspecified),-8.2%
20,CC(C)(O)CN1CCN(C(=O)COC2CCCC2)CC1,-11.71%
21,CCc1ncc(C(=O)NCCNC(=O)Cc2ccc(F)cc2)s1,-2.58%
22,Cn1cccc1C(=O)N1CCC(c2nccn2Cc2ccncc2)CC1,14.15%
23,O=C1CN(C(=O)CSC2CCCc3ccccc32)CCN1 (stereo unspecified),-8.523%
24,CCc1nc(N)nc(NCCC(=O)NC2CCCCC2)c1C,10.22%
25,CC(C)(Oc1ccc(C(N)=O)cc1)C(=O)N(CCC#N)C1CC1,118.6%
26,Cc1cc2n(n1)CC(CNC1CCN(Cc3ccncc3)CC1)CN2 (stereo unspecified),3.296%

row,Structure (SMILES),Percent Effect
1,COCCc1noc(-c2cn(Cc3ccccc3C)nn2)n1,-12.89%
2,COc1ccc(CN2C[C@@H]3COC[C@@H](N4CCN(C)CC4)[C@@H]3C2)cc1.O=C(O)C(F)(F)F.O=C(O)C(F)(F)F.O=C(O)C(F)(F)F,13.92%
3,Cc1nc(CCNC(=O)NCc2ccc(N(C)C)nc2)cs1,2.776%
4,O=C(NCc1nn(-c2ccccc2)c2c1CCC2)NC1CC1,-2.781%
5,CCOc1cc(C)nc(N2CCN(Cc3nccn3C)CC2)n1,4.632%
6,CC(=O)NCC1CCN(C(=O)NCc2ccc3c(c2)OCCO3)CC1,-6.191%
7,O=S1(=O)COCCN1Cc1ccc(Cl)c(Cl)c1,174.3%
8,CCc1noc(-c2ccc(SCC(=O)O)nc2)n1,5.745%
9,Cc1nccn1C1CCCN(C(=O)c2ccc3nncn3c2)C1 (stereo unspecified),98.97%
10,Cn1cc(N2CCCC(Nc3ccc4c(c3)CCCO4)C2=O)cn1 (stereo unspecified),3.281%
11,Cc1cccc(CNC2CCCc3c2cnn3C)c1.Cl (stereo unspecified),0.5584%
12,Cc1ccc(CNC(=O)NCC(=O)N2CCCC2)c(N2CCCC2)c1,-13.16%
13,O=C(NCc1ccnc(C2CCCOC2)n1)c1cccs1 (stereo unspecified),112.2%
14,CCCS(=O)(=O)N1CCC2(CC(C(=O)NCc3cccnc3)=NO2)C1 (stereo unspecified),-9.91%
15,O=C(c1nnn(-c2ccc(F)cc2)n1)N1CCC(O)CC1,1.522%
16,O=C(O)C(F)(F)F.O=C(c1ccccc1)N1CCCC2(CCN2Cc2cccc(F)c2)C1 (stereo unspecified),106.4%
17,O=C(NCCNCc1cccc2c1OCCCO2)C1CCCC1,-19.03%
18,COc1c(CNCc2ccccc2Cn2ccnc2)c(C)nn1C,97.96%
19,CNC(=O)c1ccc(CN(C(C)C)C(C)C)o1.Cl,-8.523%
20,O=C(c1n[nH]c2c1CCC2)N1CCCC1c1nc(-c2ccccc2)no1 (stereo unspecified),8.692%
21,Oc1cc(-c2cccs2)nc(C2CCCN(CC3=CCCOC3)C2)n1 (stereo unspecified),158.9%
22,CN(C)CCOCC1CN(C(=O)c2cccn2C)Cc2ccnn2C1.O=C(O)C(F)(F)F.O=C(O)C(F)(F)F (stereo unspecified),-5.365%
23,Cc1cccc(N2CCCC3(C2)CN(c2nncs2)CCO3)c1 (stereo unspecified),-21.39%
24,CN1CCCC1c1ccc(C(=O)Nc2c3c(nn2C)CCC3)s1 (stereo unspecified),105.6%
25,CC(C)(C)C(=O)N1CCN(Cn2nccc2-c2cccnc2)CC1,-27.57%
